Bioassay records as filed in PubChem.
tim10-1 inh: growth inhibitors of tim10-1 mutant yeast; S. cerevisiae tim10-1 ts strain growth, BacTiter-Glo, 24 h; inhibition, % at 20 µM; 2.2% of 330,000 active;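 active means inhibition of at least 40%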;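 further: mutant grown at 25 °C; 0% = DMSO wells with yeast and 100% = wells holding no yeast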
V-ATPase pHluor: alters yeast V-ATPase proton transport; S. cerevisiae, pHLuorin cytosolic pH fluorescence; response, % at 10 µM; AID 504577; 0.37% of 350,000 active; in the data active means response mostly above about 7.3%, no sharp cut-off; inactive means mostly below about 5.4%; further: actives read high
PfHsp90 set2: inhibits growth of yeast expressing Plasmodium falciparum Hsp90 | S. cerevisiae expressing PfHsp90, BacTiter-Glo ATP, 48 h; yeast lacking PDR1 and PDR3 efflux regulators | inhibition, % at 9.4 µM | AID 504621 | 0.32% of 310,000 active;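 active means every replicate shows inhibition above about 80%, whatever the replicate mean, limit read from the data; inconclusive means mean inhibition reaches the set limit but some replicate falls short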;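 further: 0% = DMSO neutral controls and 100% = 20 µM radicicol positive controls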
TIM10 inh: inhibits growth of TIM10 yeast strain; 1.4% of 330,000 active; S. cerevisiae TIM10 strain growth, BacTiter-Glo luminescence, 24 h; inhibition, % at 10 µM;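 active means inhibition of 40% or more at the single tested concentration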;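 further: wild-type TIM10 isogenic control strain grown at permissive 25 °C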
SKKanGAS inh: SKKanGAS growth inhibition. S. pyogenes SKKanGAS, kanamycin growth, BacTiter-Glo, 6 h. inhibition, % at 7.5 µM. 1.3% of 300,000 active;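 active means mean replicate score, as percent of positive control median, at least 50; inconclusive means mean below 50 but one replicate at or above 50; inactive means mean and every replicate below 50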;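 further: strain carries kanamycin resistance gene driven by streptokinase promoter and grows in 40 µg/ml kanamycin; loss of luminescence reflects streptokinase promoter inhibition or plain growth inhibition; 0% = median of DMSO wells and 100% = positive control at its reference dose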
tim23-1 inh: tim23-1 yeast growth inhibition; AID 463212; S. cerevisiae tim23-1 growth, BacTiter-Glo luminescence, 24 h; 1.3% of 330,000 active; inhibition, % at 20 µM;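 active means growth inhibition of the mutant yeast at or above 50%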;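 further: temperature-sensitive mutant grown at 25 °C; plate controls were DMSO-treated mutant yeast for no effect and medium wells lacking yeast for full effect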
Numbers without * were called inactive; u = inconclusive; x = not tested or not shown. This is a sample that favours compounds with a hit; in the whole collection about 4.6% have one here.

SMILES	tim10-1 inh	V-ATPase pHluor	PfHsp90 set2	TIM10 inh	SKKanGAS inh	tim23-1 inh
CCn1nc([N+](=O)[O-])c(C(C#N)c2nc3ccccc3n2C)c(Cl)c1=O (stereo not drawn)	31.5	-2.5	-23.7	13.9	11.4	13.6
O=C(O)C1OCC2(CO1)COC(C(=O)O)OC2 (stereo not drawn)	x	-3.2	-13.5	x	x	x
Cc1ccc(C)c(CSC2=NCCN2S(=O)(=O)c2ccccc2)c1	30.4	3.2	6.5	11.4	u	13.6
Cc1cc(C)c(C)c(S(=O)(=O)NCCCn2ccnc2)c1C	-12.2	0.2	-7.5	-12.1	3.8	7.1
CCc1ccc(NC(=O)C(=O)c2ccccc2NC(C)=O)cc1	-32.9	0.9	-16.2	-5.2	x	-18.1
COc1ccc(C(=O)Nc2nc3ccc(OC)cc3s2)cc1	-21.6	4.2	-10.8	-5.3	0.5	15.4
Cc1cccc(/C=C/C(=O)c2cc(Br)ccc(=O)c2O)c1	1.5	10.6	72.3	1.0	90.4*	0.0
CC(=O)N1c2ccc(S(=O)(=O)N3CCC(C(=O)Nc4cc(C)ccn4)CC3)cc2CC1C (stereo not drawn)	-9.9	-3.3	29.4	6.3	52.0*	-4.2
COc1cc(NC(=O)CSc2ncnc3scc(-c4ccccc4)c23)c(C(=O)O)cc1OC	16.1	6.6	9.7	13.3	28.2	11.3
CC(=O)OC1CCC2(C)C(CCC3C2CC(=O)C2(C)C3CC(C3CCCC3=O)C2C(C)=O)C1 (stereo not drawn)	x	2.9	-11.4	x	x	x
COc1ccccc1-c1nnc(Nc2nc3c(OC)cccc3s2)o1	9.0	-4.8	x	16.7	91.4*	1.7
COc1cccc(-c2nnc(NC(=O)c3ccc4ncsc4c3)o2)c1	20.8	-3.1	-57.3	24.5	69.4*	9.8
CCN(CC)c1ccc(/C=N/NC(=O)CCC(=O)NCc2ccccc2)c(O)c1	13.4	-2.7	5.4	-27.9	55.8*	-6.5
COc1cc(C)cc(C(=O)C=Cc2ccccc2)c1O	x	1.5	x	x	x	x
CCOc1ccccc1NC(=O)COC(=O)COc1c(Cl)cc(Cl)c2ccc(C)nc12	10.0	-1.5	-8.5	9.3	14.8	4.4
CCOC(=O)C1=NN(C(=O)c2cccc(Br)c2)C(O)(C(C)(C)C)C1 (stereo not drawn)	23.8	x	x	19.6	89.9*	36.3
COC(=O)C(C)N(C(=O)c1cccc(Cl)c1)c1c(C)cccc1C (stereo not drawn)	34.6	0.8	3.9	30.2	0.1	35.2
COc1ccc(Nc2nccc(OC)c2C#N)cc1	6.0	-1.2	-25.6	11.3	-5.5	7.7
Cc1ccc(/C(=N/Nc2nc3ccccc3s2)C2=C(O)c3ccccc3C2=O)cc1	14.2	2.0	-42.3	7.9	56.8*	25.0
COCCNC(=O)CSc1nnc(NC(=O)C2CC(=O)N(c3ccccc3OC)C2)s1 (stereo not drawn)	7.8	-1.2	-18.7	1.6	7.2	5.9
Cc1ccccc1C(=O)Oc1cccc(Nc2ncnc3ccccc23)c1	37.9	-0.6	7.6	8.4	75.3*	2.0
Cc1cc(/C=C2/C(=N)N3C(=NC2=O)SN=C3S(C)(=O)=O)c(C)n1-c1ccc(F)cc1	12.4	-6.0	-0.8	20.2	64.2*	29.6
CC[C@H]1OC(=O)[C@H](C)[C@@H](O[C@H]2C[C@@](C)(OC)[C@@H](O)[C@H](C)O2)[C@H](C)[C@@H](O[C@@H]2O[C@H](C)C[C@H](N(C)C)[C@H]2O)[C@](C)(O)C[C@@H](C)CN(C)[C@H](C)[C@@H](O)[C@]1(C)O	6.0	0.9	-19.0	5.2	110.5*	-14.8
Cc1c(Cl)cccc1-c1ccc(CNCc2ccccn2)o1	-29.0	2.6	-4.0	-2.5	82.8*	3.7
Cc1ccc(C(O)(C(=O)NNc2ccc3ccccc3n2)c2ccc(C)cc2)cc1	-2.3	-0.2	-7.0	11.5	71.2*	6.1
SMILES	tim10-1 inh	V-ATPase pHluor	PfHsp90 set2	TIM10 inh	SKKanGAS inh	tim23-1 inh
Cc1ccc(N2C(=O)C3C4C=CC(CNC(=S)N5CCN(c6ccccc6)CC5)(O4)C3C2=O)cc1 (stereo not drawn)	10.9	11.6	103.8*	2.8	-14.0	-5.6
Cc1noc(C)c1NC(=O)N(C)C[C@H]1Oc2ccc(NC(=O)Nc3ccc(C(F)(F)F)cc3)cc2C(=O)N([C@H](C)CO)C[C@@H]1C	1.6	-0.1	-17.4	0.3	x	9.3
Cc1ccc(C(=O)Nc2ccc3ccccc3n2)cc1	14.7	-2.7	0.4	-8.0	-5.5	18.7
Cc1ccccc1C(=O)NNC(=O)C1CC(=O)N(c2ccc3c(c2)OCCO3)C1 (stereo not drawn)	1.7	-3.7	6.6	2.6	x	2.1
CCN1CCN(C(=O)C(C)Nc2ccc(OC)cc2OC)CC1 (stereo not drawn)	5.8	-2.9	3.6	-9.2	-3.8	0.8
CC(C)NC(=NCc1ccc(Cl)cc1Cl)Nc1ccccc1	19.8	7.9	0.1	-3.4	-3.6	1.8
COc1ccc(OC)c(-c2cc(C(=O)Nc3ccc(F)cc3F)no2)c1	1.5	3.9	2.7	-8.7	-1.7	0.5
O=C(CC1SC(=Nc2ccccc2)N(CCc2c[nH]c3ccccc23)C1=O)Nc1ccccc1F (stereo not drawn)	9.8	0.8	-3.2	3.2	85.8*	9.5
Cc1ccc2oc(=O)c3cc(C(=O)NCCCN4CCCCCC4)sc3c2c1	13.0	4.2	5.3	16.5	2.1	8.7
Cc1ccc(-c2csc(NC(=O)c3ccc([N+](=O)[O-])o3)n2)cc1	-139.3	0.4	5.6	-84.5	55.3*	43.5
Cc1ccc(OCC(=O)NNC(=S)NC(=O)C(C)(C)C)c(Br)c1	11.1	-4.7	104.9*	-23.6	89.6*	20.2
CC(C)(C)c1cc(NCc2ccccn2)n2ncc(-c3ccc(Cl)cc3)c2n1	-5.0	1.9	-20.4	3.2	84.8*	3.8
Cc1ccc(OC/C(O)=C(\C#N)c2nc3ccccc3s2)cc1	-4.3	-1.9	8.9	9.9	56.8*	-0.1
NC(=S)N1CCCc2ccccc21	9.5	-2.6	9.5	1.4	-5.9	-20.4
CC(C)c1ccc2nc3sc(C(=O)N4CCc5ccccc5C4)c(N)c3cc2c1	22.0	1.6	12.3	22.1	53.6*	24.3
Cc1nc(-n2[nH]c3c(c2=O)CCCC3)[nH]c(=O)c1Cc1ccccc1	14.3	0.3	70.5	7.0	94.6*	-5.4
COc1c(N2CCNC(C)C2)c(F)cc2c(=O)c(C(=O)O)cn(C3CC3)c12 (stereo not drawn)	-9.0	x	x	2.9	105.4*	3.2
CC(=O)Nc1ccc(Nc2cc(C)nc3c(-c4ccccc4)cnn23)cc1	x	-2.5	19.8	x	x	x
CCCOc1ccc(CNC(=O)C2CCN(C(=O)N3CCOc4ccccc43)CC2)cc1	12.4	-2.5	16.2	-0.8	5.9	18.4
O=C(OCc1ccccc1)c1cccc(-c2nnn(Cc3ccccc3)n2)c1	33.3	-0.4	7.4	0.7	54.6*	-3.3
COc1cc(Br)c(/C=C/c2ccc3cccc(O)c3n2)cc1OC	26.4	2.0	-8.5	12.1	85.1*	6.3
CN(Cc1ccc(OC(F)F)cc1)Cc1nc2c(Br)cc(Br)cc2c(=O)[nH]1	18.8	2.0	-4.5	33.8	61.6*	10.0
O=C(Nc1nnc(-c2ccc(Br)cc2)o1)c1ccco1	-4.8	3.4	x	-0.2	93.8*	32.0
O=C(COC(=O)c1ccccc1)NC(=O)NC1CCCC1	3.4	3.8	x	-6.3	x	-8.4
